# Results as given in PubChem BioAssay AID540333 (Southern Research Specialized Biocontainment Screening …, 2011).
# Out of some 10,000 compounds screened, about 320 (3.2%) were called active. No stated cut-off is given here; in the data, active means CPE inhibition mostly above about 9.1% (no sharp cut-off); inactive means mostly below about 7.2%. What follows is part of a selection rich in actives, with near analogues and random picks from the rest.
# Experiment: Dengue virus cytopathic effect inhibitors, cell-based, CPE readout, HTS (AID 540333)
# Details: Dengue virus CPE inhibition in host cells, at 20 µM; stronger effect = higher value
row,SMILES,CPE inhibition
1,COC(=O)CNC(=O)C1Nc2ccc(OC(F)(F)F)cc2C2C=CCC12 (stereo not drawn),0.595% (inactive)
2,Cc1ccc(S(=O)(=O)c2cc(OC(=O)c3ccco3)ccc2OC(=O)c2ccco2)cc1,0.235% (inactive)
3,O=C(Cc1c[nH]c2ccccc12)NNC(=O)c1ccccc1,0.335% (inactive)
4,Cc1nn(-c2ccccc2)c(N)c1C(O)(C(F)(F)F)C(F)(F)F,0.32% (inactive)
5,CN(C)c1ccc(NS(=O)(=O)c2ccc(Cl)cc2)cc1,0.45% (inactive)
6,COc1cc(OC)cc(N(C(=O)C2COc3ccccc3O2)C(C(=O)NC2CCCCC2)c2ccc(O)cc2)c1 (stereo not drawn),12.5% (active)
7,Cc1nc2sc(C(c3ccc(F)cc3)N3CCN(C(=O)c4ccco4)CC3)c(O)n2n1 (stereo not drawn),0.39% (inactive)
8,O=C(COC(=O)c1ccccc1Cl)NC(=O)NCc1ccccc1,inactive
9,Cc1ccc(Nc2nnc(SC(C)C(=O)Nc3c(C)n(C)n(-c4ccccc4)c3=O)s2)cc1 (stereo not drawn),inactive
10,O=C(CSc1ccc(Cl)cc1)Nc1cccc(-c2nnc(-c3ccco3)o2)c1,0.905% (inactive)
11,COc1ccc(NC(=O)Nc2cccc([N+](=O)[O-])c2)cc1Cl,0.865% (inactive)
12,Cc1ccc([N+](=O)[O-])cc1S(=O)(=O)NCCc1c(C)[nH]c2c(C)cccc12,0.035% (inactive)
13,O=C1CN(C(=O)CSc2nnc(Nc3ccccc3)s2)c2ccccc2N1,inactive
14,Cc1ccc(-n2nc(C)c(C3(O)C(=O)N(C(C)C)c4ccccc43)c2N)cc1 (stereo not drawn),inactive
15,O=C(COC(=O)/C=C/c1ccccc1Cl)NC(=O)Cc1ccccc1,0.12% (inactive)
16,CCOC(=O)c1ccc(-c2ccc(C3Nc4ccccc4C(=O)N3O)o2)cc1 (stereo not drawn),0.8% (inactive)
17,COc1ccc(CC(=O)Oc2cc(C)[nH]c(=O)c2[N+](=O)[O-])cc1,inactive
18,CC(C(=O)Nc1sc2c(c1C(=O)NCC1CCCO1)CCC2)N1C(=O)c2ccccc2C1=O (stereo not drawn),inactive
19,CCOC(=O)c1c(C)nc2ccc(Cl)cc2c1-c1ccccc1,0.765% (inactive)
20,COc1ccc(N=C2SC(CC(=O)Nc3ccccc3F)C(=O)N2Cc2ccco2)cc1 (stereo not drawn),0.295% (inactive)
21,C=CCNC(=O)c1c(CSc2ccc(Cl)cc2)noc1C(=O)NCCC,0.85% (inactive)
22,O=C(OC(C(=O)Nc1cc(Cl)cc(Cl)c1)c1ccccc1)C1=COCCO1 (stereo not drawn),32.8% (active)
23,O=C(CNc1cccc(C(F)(F)F)c1)N/N=C/c1cccc(Br)c1,9% (active)
24,COc1cc(CNn2cn[nH]c2=S)cc(Cl)c1OCc1ccc(F)cc1,inactive

row,SMILES,CPE inhibition
1,S=C(Nc1ccccc1Cl)N1CCCCC1,inactive
2,Cn1nccc1C(=O)Nc1ccn(C23CC4CC(CC(C4)C2)C3)n1,1.19% (inactive)
3,CN(CC(=O)Nc1ccc(Cl)c(Cl)c1)C(=O)/C=C/c1ccc(F)cc1,0.95% (inactive)
4,CCOC(=O)c1c(C)[nH]c(C=O)c1Cc1cccc(Cl)c1,14.8% (active)
5,O=C(O)c1ccc(NC(CSCc2ccccc2F)C(=O)O)c([N+](=O)[O-])c1 (stereo not drawn),inactive
6,Cc1ccc(C)n1-c1ccc(NC(=O)c2ccccc2)cc1,inactive
7,CC(C)C[C@@]12C(=O)N(c3cccc(F)c3)C(=O)N1[C@H](c1ccc(Br)cc1)[C@@H]1C(=O)N(C(C)(C)C)C(=O)[C@@H]12,52.3% (active)
8,CC(C)c1ccccc1NC(=O)COC(=O)Cc1c[nH]c2ccccc12,inactive
9,CCOC(=O)c1cccc(S(=O)(=O)N2CCCC2)c1,0.06% (inactive)
10,COc1ccc([C@H]2CC(=O)C=C(c3ccccc3)C2)cc1,3.05% (inactive)
11,CCOC(=O)CN1C(=O)S/C(=C/c2ccc3c(c2)n(C)c(=O)n3C)C1=O,0.01% (inactive)
12,O=C(Nc1nc2ccccc2s1)c1cc(-c2ccco2)nc2ccccc12,5.33% (inactive)
13,COc1ccc(CC(=O)Nc2cc3oc4ccccc4c3cc2OC)cc1,0.095% (inactive)
14,COc1cc(/C(C)=N/NC(=S)NC(C)C)cc(OC)c1OC,inactive
15,Cc1ccc(NC(=O)CCNC(=O)c2ccccc2Cl)cc1S(=O)(=O)N(C)C,0.01% (inactive)
16,O=C(/C=C/c1ccc(-c2ccccc2[N+](=O)[O-])o1)c1ccccc1,3.25% (inactive)
17,CCC(=O)Nc1ccc(NC(=O)/C=C/c2ccc(Cl)cc2)cc1,21.6% (active)
18,COc1ccc([C@H]2CC(=O)C=C(/C=C/c3ccccc3)C2)cc1OC,0.185% (inactive)
19,O=C1CC(N(Cc2cccs2)C(=O)Nc2ccccc2)C(=O)N1c1ccc(Cl)cc1 (stereo not drawn),0.225% (inactive)
20,Cc1ccccc1OCC(=O)N1N=C(c2cccnc2)CC1(O)C(F)(F)F (stereo not drawn),inactive
21,Cc1ccc(NC(=O)CSc2ncnc3ccccc23)cc1S(=O)(=O)N1CCCCC1,2.42% (inactive)
22,COc1cc(C2Nc3ccccc3C(=O)N2c2ccccc2)c(Br)cc1OCC(=O)O (stereo not drawn),inactive
23,CC(NS(=O)(=O)c1ccc2c(c1)OCCCO2)C(=O)O (stereo not drawn),0.55% (inactive)
24,Cc1ccc(S(=O)(=O)N2CCCCCC2)cc1[N+](=O)[O-],inactive

row,SMILES,CPE inhibition
1,CCC1CCCCN1C(=O)c1cccc(S(=O)(=O)Nc2cc(C(F)(F)F)ccc2Cl)c1 (stereo not drawn),3.38% (inactive)
2,O=C1C=C(c2cc(C(F)(F)F)cc(C(F)(F)F)c2)C[C@@H](c2ccc3c(c2)OCO3)C1,17.9% (active)
3,COc1cc2c(cc1OC)C(=O)N1[C@H]3c4cc(Cl)ccc4OC[C@@H]3[C@H](c3ccccc3)[C@]1(C)C(=O)N2,16.3% (active)
4,Cc1cc(C)c(S(=O)(=O)Nc2ccccc2-c2ccccc2)c(C)c1,20.4% (active)
5,CCCCn1c(SCc2nc3ccccc3s2)nc2ccccc2c1=O,inactive
6,Cc1nn(CCC(N)=O)c2nc(-c3cccs3)cc(C(F)(F)F)c12,inactive
7,CCOC(=O)/C(N=Nc1sc(C(=O)OC)c(C)c1C(=O)OCC)=C(\O)CCl,0.165% (inactive)
8,Fc1cccc2sc(Nc3nc4cc5c(cc4s3)OCO5)nc12,13.5% (active)
9,Cc1ccc(C2CC(=O)C=C(NCC(C)C)C2)cc1 (stereo not drawn),inactive
10,CCOC(=O)[C@H]1[C@H]2COc3ccccc3[C@@H]2N2C(=O)c3ccc(C)cc3NC(=O)[C@@]12C,inactive
11,Cc1ccc(NC(=O)c2cnccn2)cc1S(=O)(=O)N(C)C,1.06% (inactive)
12,Cc1cc(C)cc(N(C(=O)Cn2nnc(-c3ccccc3)n2)C(C(=O)NC2CCCCC2)c2ccccn2)c1 (stereo not drawn),2.08% (inactive)
13,CCOC(=O)c1c(-c2ccc(F)cc2)csc1NC(=O)CCN1C(=O)c2ccccc2C1=O,1.4% (inactive)
14,O=C1CCCc2c1cc(-c1ccccc1)n2-c1ccc(O)cc1,1.72% (inactive)
15,CCOc1ccc(Oc2c(/C=N/NC(=O)COc3ccccc3OC)c(C)nn2-c2ccccc2)cc1,inactive
16,N#Cc1ccc(NC(=O)COC(=O)CCNS(=O)(=O)c2ccccc2)cc1,inactive
17,CCOC(=O)N(NC(=O)C(O)(c1ccccc1)c1ccccc1)c1ccccc1,2.6% (inactive)
18,CC(C)(C)CNC(=O)c1cccc2c1C(=O)c1ccc(N3CCCC3)cc1S2(=O)=O,0.02% (inactive)
19,CN(C)S(=O)(=O)c1cccc(NC(=O)COC(=O)/C=C/c2ccco2)c1,inactive
20,CC(C)CNC(=S)N1CCN(C(c2ccccc2)c2ccccc2)CC1,27.6% (active)
21,Nc1nccnc1C(=O)OCC(=O)Nc1cccc(S(=O)(=O)N2CCCCC2)c1,inactive
22,Cn1cnnc1SCC(=O)Nc1cc(S(=O)(=O)N2CCCCCC2)ccc1Cl,inactive
23,Cc1ccc(-c2cc(C(=O)N/N=C/c3ccco3)n[nH]2)s1,inactive
24,COc1ccc(NC(=S)Nc2ccc(OCc3ccccc3)cc2)c(OC)c1,5.78% (inactive)

row,SMILES,CPE inhibition
1,CCN(CC)c1ccc(S(=O)(=O)Nc2cc(Cl)ccc2Cl)cc1NC(=S)NC(=O)C1CCCC1,26.9% (active)
2,Cc1ccc(S(=O)(=O)N(CC(=O)Nc2ccccc2-c2ccccc2)c2ccc(C)cc2C)cc1,10.8% (inactive)
3,CCCCCCn1nc(C(=O)Nc2nc3c(s2)CCCC3)c2ccccc2c1=O,29% (active)
4,CCCCCCCNC(=O)C1(CC2CC(c3cccc(Br)c3)=NO2)CCN(C(=O)C2(C)CC2)CC1 (stereo not drawn),2.1% (inactive)
5,Nn1cnc2c(c1=O)C1(CCCCC1)Cc1ccccc1-2,0.27% (inactive)
6,Cc1ccc(CSc2ccc(-c3ccc4c(c3)OCO4)nn2)cc1,inactive
7,Cc1ccc(NS(=O)(=O)c2ccc(C3CCCCC3)cc2)cc1,21.5% (active)
8,Cc1ccc(NC(=O)COC(=O)c2ccccc2Nc2ccccc2)cc1,1.36% (inactive)
9,O=C(/C=C/c1ccco1)NC(=S)Nc1nc(-c2ccc(Cl)cc2)cs1,1.57% (inactive)
10,CN(C)c1ccc(-c2nc3ccccn3c2/N=C/c2ccc(Br)cc2)cc1,14.2% (active)
11,CCC(C)NC(=O)Cn1c(COc2ccc(Cl)cc2Cl)nc2ccccc21 (stereo not drawn),13.4% (active)
12,Cc1ccc(/C=C/C(=O)NCCCN2CCN(CCCNC(=O)/C=C/c3ccc(C)o3)CC2)o1,0.03% (inactive)
13,O=C(/C(=C\c1ccccc1)c1nc2ccccc2[nH]1)c1ccc(Cl)cc1,inactive
14,O=C(COc1cccc2c1CCN(Cc1ccccc1)C2=O)NCc1ccco1,inactive
15,CC(C)[C@H](NC(=O)c1ccccc1)C(=O)OCC(=O)N1CCCCCC1,1.74% (inactive)
16,Cc1ccc(NC(=O)COC(=O)C2(c3ccc(Cl)cc3)CCCC2)cc1,10.5% (active)
17,Cc1ccc(OCCSCc2nnc(NC(=O)Nc3cccc(Cl)c3)s2)cc1,5.79% (inactive)
18,COc1cc2cc(CCOC(=O)c3ccco3)oc(=O)c2cc1OC,0.275% (inactive)
19,CCn1c(-c2c(Cl)c(C)nn2C)n[nH]c1=S,inactive
20,O=C(CNc1cc(S(=O)(=O)N2CCCC2)ccc1OCC(F)(F)F)Nc1cccc(C(F)(F)F)c1,15.3% (active)
21,CC(C)(C)c1nnc(N/N=C/c2ccc(Br)cc2)n(N)c1=O,27.6% (active)
